# In the library only some 9.9% were active in any assay of this set; here they are far more common.
# Tau ThT inhib: inhibitors of human tau fibril formation, thioflavin T binding; recombinant tau K18 P301L, heparin-induced fibrillization, ThT fluorescence; Potency, µM (top dose mostly 57.4 µM), for the others: at the highest dose activity, negative = inhibition, actives largely listed as inhibitors; 270,000 compounds, 2.1% hits; AID 1460; note: nearly all actives have a fitted effect of over 55% in size
#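 Heparin-induced fibrillization of the P301L-mutant K18 repeat-domain fragment of human tau was followed by ThT binding in quantitative high-throughput format.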
# KDM4E inh: JMJD2E (human) inhibition; B2RXH2; JMJD2E catalytic domain, FDH-coupled NADH fluorescence (FDH is formaldehyde dehydrogenase); 230,000 compounds, 1.6% hits; Potency, µM (series often up to 57.1 µM), for the others: top-dose activity change, negative = inhibition, most hits filed as inhibitors; active = well fitted inhibition curve with a large enough effect, not every such curve was filed as active; inconclusive = small, poorly fitted or top-dose-only effect, or another doubt; inactive = no such curve, though single readings can be large or run the other way;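 note: 0% = wells with enzyme and -100% = buffer wells without enzyme; nearly all actives have a fitted effect of over 50% in size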
# Tau fluor counter: counter-screen for tau fibril formation inhibitors. tau K18 P301L Alexa594 fluorescence, heparin fibrillization. Potency, µM (top dose mostly 57.7 µM), for the others: at the top dose activity change, negative = decrease. 280,000 compounds, 0.93% hits; note: nearly all actives have a fitted effect of over 55% in size
#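 Human tau K18 P301L (15 uM unlabeled, 0.24 uM Alexa 594-labeled) in 100 mM sodium acetate pH 7 with 20 uM heparin, 6 hr at 37 C. ThT 30 uM added, 1 hr ambient; Alexa 594 FP and total fluorescence read at 555/632 nm.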
# Tau FP inhib: tau fibrillization inhibition (FP); AID 1468; P10636; K18 P301L tau heparin fibrillization, Alexa594 FP, 6 h; Potency, µM (series often up to 57.7 µM), inactives show at the top dose activity, negative = inhibition, most hits filed as inhibitors; 280,000 compounds, 0.39% hits; note: nearly all actives have a fitted effect of over 55% in size
#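 Human tau K18 […] P301L fragment, 15 uM unlabeled plus 0.24 uM Alexa 594-labeled tau (final), with compound and 20 uM heparin in 100 mM sodium acetate pH 7; 6 hr at 37 C, then Alexa 594 FP read.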
# HPGD inh: HPGD (human) dehydrogenase inhibition | P15428 | purified HPGD, NADH fluorescence kinetic, PGE2 substrate | Potency, µM, inactives show top-dose activity change, negative = inhibition, usual class: inhibitors | 150,000 compounds, 4.3% hits; active = well fitted inhibition curve with a large enough effect, not every such curve was filed as active; inconclusive = small, poorly fitted or top-dose-only effect, or another doubt; inactive = no such curve, though single readings can be large or run the other way
#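 NADH formation kinetics: reaction with 30 uM PGE2 and 1 mM NAD+ (final), 20 nM enzyme, Tris-HCl pH 8 with Tween 20, after 15 min compound preincubation at room temperature. Fluorescence change, last versus first of five reads.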
# ALDH1A1 block: ALDH1A1 (human) enzyme inhibition; P00352; Purified ALDH1A1, NADH fluorescence, propionaldehyde substrate; Potency, µM (highest dose often 75.3 µM), inactives show at the highest dose activity, negative = inhibition, usual class: inhibitors; 220,000 compounds, 7.3% hits; active = well fitted inhibition curve with a large enough effect, not every such curve was filed as active; inconclusive = small, poorly fitted or top-dose-only effect, or another doubt; inactive = no such curve, though single readings can be large or run the other way;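 note: plate controls were no enzyme wells and a reference inhibitor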
# Target sequence (P00352 whole entry, looked up): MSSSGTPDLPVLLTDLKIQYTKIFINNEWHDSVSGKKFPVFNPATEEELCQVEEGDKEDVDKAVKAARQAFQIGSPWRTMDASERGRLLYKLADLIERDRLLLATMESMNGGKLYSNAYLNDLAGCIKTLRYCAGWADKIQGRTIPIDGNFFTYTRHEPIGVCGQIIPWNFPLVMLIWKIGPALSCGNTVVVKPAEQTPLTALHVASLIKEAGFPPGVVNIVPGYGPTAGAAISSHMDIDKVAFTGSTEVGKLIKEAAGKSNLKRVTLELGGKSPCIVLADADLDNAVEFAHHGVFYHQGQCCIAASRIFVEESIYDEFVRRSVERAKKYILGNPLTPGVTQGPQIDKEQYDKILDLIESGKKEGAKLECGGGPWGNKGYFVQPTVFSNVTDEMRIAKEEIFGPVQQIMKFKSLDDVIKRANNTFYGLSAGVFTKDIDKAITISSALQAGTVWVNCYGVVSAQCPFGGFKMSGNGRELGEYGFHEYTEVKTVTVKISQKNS
# Starred values were filed as active, the others as inactive; ? = inconclusive; . = no result shown; [ ] = another dose, or the depositor's remark. Unless noted, calls come from the whole dose curve; as a rule, active = well fitted curve in the direction sought with a large enough effect; inconclusive = small, poorly fitted or top-dose-only effect, or another doubt; inactive = no such curve, though single readings can be large; an effect the other way counts as inactive or inconclusive. Unless noted, % is set by controls: 0 for no effect and ±100 for the full control effect; potency is the fitted concentration of half-maximal effect.
SMILES,Tau ThT inhib,KDM4E inh,Tau fluor counter,Tau FP inhib,HPGD inh,ALDH1A1 block
Cc1c(NC(=O)CN2C(=O)NC3(CCCCC3)C2=O)c(=O)n(-c2ccccc2)n1C,-2%,-1%,1%,2%,.,19%
CCOc1ccc(Br)cc1S(=O)(=O)Nc1ccc(C(=O)OCC(=O)Nc2ccc(C#N)cc2)cc1,-5%,1%,?,25µM*,.,2%
Cc1ccc(C)c(C(=O)COc2ncnc3ccccc23)c1,0%,0%,-3%,-3%,.,-7%
N[C@H](C(=O)O)c1ccc(O)c(C(=O)O)c1,0%,?,-3%,0%,?,?
CCOc1ccc(C(=O)c2ccc(O)c(O)c2O)cc1,22µM*,14µM*,?,?,?,9.5µM*
NC(=O)c1cccc(-c2cc(Nc3ccc(OC(F)(F)F)cc3)ncn2)c1,?,?,?,28µM*,.,.
Cc1nn(-c2ccccc2)c(C)c1C(=O)OCC(=O)N1CC(=O)Nc2ccccc21,6%,-5%,-1%,-5%,-19%,-12%
CCOC(=O)CC1Sc2ccccc2NC1=S (centres undefined),?,-25%,?,-20%,.,7.9µM*
CSc1ccccc1N=Cc1nc(-c2ccccc2)oc1O,20µM*,-20%,?,-11%,?,5µM*
CCc1n(CC(O)COCC2CC=CCC2)c2ccccc2[n+]1C (centres undefined),-7%,11µM*,-4%,-7%,.,-6%
CCc1ccc(-c2[nH]c3c(c2-c2sc(C)c(C(=O)OC)c2O)c(=O)n(C)c(=O)n3C)cc1,-2%,.,-6%,5%,.,.
Cc1ccc(CN2C(=O)C(C)(C)Oc3ccc(C(=O)N4CCCCC4)cc32)cc1,?,4%,-7%,-5%,32µM*,4%
CCc1cccc(C)c1NC(=O)c1cc(C)nc2c1c(C)nn2-c1cccc(Cl)c1C,2%,.,2%,-7%,.,.
CC1=CCC2C(=O)N(CCc3c[nH]c4ccccc34)C(=O)C2C1 (centres undefined),-20%,-5%,-25%,4%,-16%,-15%
COc1cccc(Cn2c(=O)c(CCc3ccccc3)nc3cnc(OC)nc32)c1,.,.,.,.,-17%,3%
CCOCCCNC(=O)c1ccccc1Br,1%,-3%,8%,2%,10µM*,9%
CCOc1ccc(NC(=O)CN(C)S(=O)(=O)c2ccc3[nH]c4c(c3c2)CCCC4)cc1,-16%,.,14µM*[quencher],4%,.,.
Cc1cccc(/C=N/n2c(-c3cc(-c4ccccc4)n[nH]3)n[nH]c2=S)c1,?,5%,?,11%,5µM*,-7%
CC(=O)NS(=O)(=O)c1ccc(NC(=S)NC(=O)Cc2ccccc2)cc1,-2%,-8%,0%,3%,.,-1%
Cc1ccc(S(=O)(=O)N2CCC(C(=O)O)(c3ccccc3)CC2)cc1,.,.,.,.,-4%,1%[13.5 µM]
CCc1ccc(-c2nn(CC(=O)NC3CCCCC3)c3c2cnc2ccc(OC)cc23)cc1,-13%,.,-6%,-9%,.,.
Cn1nc(C(=O)N2CCN(c3ccccc3)CC2)c2c1-c1ccccc1SC2,-3%,.,-1%,4%,.,.
O=C(c1ccc(S(=O)(=O)Cc2cc(F)ccc2F)c([N+](=O)[O-])c1)N1CCCC1,?,-9%,?,-9%,.,8.9µM*
C/C(=N\NC(=O)c1ccc(-c2ccccc2)cc1)C1C(=O)c2ccccc2C1=O,-11%,?,-11%,5%[2.34 µM],.,-4%
COC(=O)CN1C(=O)C2(C(C#N)=C(N)Oc3n[nH]c(-c4cccs4)c32)c2ccccc21 (centres undefined),-8%,5%,-6%,-9%,-2%,2.2µM*
CCOc1cccc(C(=O)c2ccc(O)c(O)c2O)c1,22µM*,10µM*,?,?,16µM*,1.6µM*
Clc1cccc(Cl)c1-c1noc(CN2CCOCC2)n1,-6%,13%,-1%,-3%,.,-4%
C1CCC(n2nnnc2CN2CCN(C3CCCC3)CC2)CC1,-7%,0%,-5%,-5%,-10%,-5%

# Screening results as filed in PubChem.
